# A549 tox: counter-screen for Nrf2 inhibitors: cytotoxicity in A549 cells | Potency, µM (highest dose often 46 µM), without a hit: at the top dose activity change, negative = cytotoxicity, usual class: inhibitors | actives 0.16% (n = 390,000) | AID 504648 | A549 ARE-Fluc cells, CellTiter-Fluor viability, 18-24 h; note: % is set by controls: 0 for no effect and ±100 for the full control effect
#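 A549 ARE_Fluc cells in 5% FBS OPTI-MEM were exposed to compounds in concentration-response for 18-24 h at 37 deg C. Viability was read by CellTiter-Fluor fluorescence (Ex 405/Em 525) after 30 min, before the luciferase read.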
# TrxR1 substrate: rat thioredoxin reductase 1 substrate activity | O89049 | purified TrxR1 substrate turnover, NADPH consumption readout | Potency, µM (doses to about 114 µM), inactives show at the top dose activity change, negative = substrate turnover | actives 0.01% (n = 390,000) | AID 588456; note: % is set by controls: 0 for no effect and ±100 for the full control effect; nearly all actives have a fitted effect of over 50% in size
#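 Rat TrxR1, dispensed at 90 nM, was prereduced with 400 uM NADPH (final) for 5 min at ~22 deg C, then incubated with compound 15 min before 400 uM selenite. A first-read NADPH fluorescence drop versus no-compound background flagged substrates.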
# rTrxR1 inhibitor: blocks rat thioredoxin reductase 1 | recombinant rTrxR1, NADPH fluorescence consumption, selenite substrate | O89049 | AID 588453 | actives 1% (n = 390,000) | Potency, µM (top dose mostly 114 µM), without a hit: top-dose activity change, negative = inhibition, hits mostly inhibitors; note: % is set by controls: 0 for no effect and ±100 for the full control effect; nearly all actives have a fitted effect of over 65% in size
#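 Rat TrxR1 (90 nM in the dispensed reagent) was pre-reduced with 400 uM NADPH for 5 min at room temperature, then incubated with compound for 15 min. After 400 uM selenite was added, NADPH fluorescence (Ex 340/Em 450 nm) was followed for 8 min.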
# Nrf2 inh: inhibitors of Nrf2 signaling; A549 ARE-Fluc reporter, luciferase luminescence, 18-24 h; Potency, µM (titrated, usually from 46 µM), for inactives: at the top dose activity change, negative = inhibition, usual class: inhibitors; actives 2.1% (n = 360,000); note: % is set by controls: 0 for no effect and ±100 for the full control effect; nearly all actives have a fitted effect of over 60% in size
#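 Two sequential reads on A549 ARE_Fluc cells exposed to compound for 18-24 h: a CellTiter-Fluor fluorescence read for viability, then a luciferase luminescence read for Nrf2/ARE activity.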
# GALK inh: galactokinase (human) inhibition; Potency, µM (titrated, usually from 57.5 µM), for inactives: at the highest dose activity change, negative = inhibition, most hits filed as inhibitors; Purified GALK, Kinase-Glo residual ATP luminescence; P51570; actives 0.007% (n = 270,000); note: % is set by controls: 0 for no effect and ±100 for the full control effect
# Target sequence (P51570 whole entry, looked up): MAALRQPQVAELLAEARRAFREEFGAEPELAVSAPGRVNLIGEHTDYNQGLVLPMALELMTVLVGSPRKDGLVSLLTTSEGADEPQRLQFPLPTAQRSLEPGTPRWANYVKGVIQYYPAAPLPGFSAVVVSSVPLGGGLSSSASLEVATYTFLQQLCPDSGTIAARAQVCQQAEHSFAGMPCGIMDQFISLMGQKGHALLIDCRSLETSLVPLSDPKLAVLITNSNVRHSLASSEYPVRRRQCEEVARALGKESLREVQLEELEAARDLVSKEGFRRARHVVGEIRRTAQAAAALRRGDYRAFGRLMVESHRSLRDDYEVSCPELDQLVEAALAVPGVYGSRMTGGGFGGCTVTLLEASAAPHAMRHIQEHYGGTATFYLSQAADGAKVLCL
#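 GALK at 5 nM final was combined with compound, 35 uM ATP and 100 uM galactose in HEPES pH8.0 with MgCl2 and DTT. The reaction ran one hour at room temperature before luminescent ATP detection.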
# Nrf2 ARE act: activators of Nrf2 (ARE) signaling; AREc32 ARE-luciferase reporter (MCF7-derived line), luminescence, 24 h; Potency, µM (doses to about 46.1 µM), without a hit: at the top dose activation, hits mostly activators; actives 0.31% (n = 410,000); AID 624171; note: % of control where 0% means no effect; nearly all actives have a fitted effect of over 65% in size
#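 Steps: seed AREc32_Fluc cells (1000/well, 5% FBS OPTI-MEM); incubate overnight at 37 deg C; add 23 nL compound; incubate 24 hr; add Steady-Glo; hold 30 min RT; read luminescence.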
# The depositor's hits bear a star; ? = inconclusive; / = not tested or not shown; [ ] = remark or other dose. Compounds with a hit are over-represented: about 3% of the library has one in this group of screens. Calls come from the whole dose curve; as a rule, active = well fitted curve in the direction sought with a large enough effect; inconclusive = small, poorly fitted or top-dose-only effect, or another doubt; inactive = no such curve, though single readings can be large; an effect the other way counts as inactive or inconclusive. Potency is the fitted concentration of half-maximal effect.
SMILES,A549 tox,TrxR1 substrate,rTrxR1 inhibitor,Nrf2 inh,GALK inh,Nrf2 ARE act
Cc1cccc(CSc2nnc3[nH]c(=O)cc(-c4ccccc4)n23)c1,0.3%,4.3%[57.1 µM],3.1%[57.1 µM],/,/,0.7%
CC(C)=CC(O)C/C(C)=C/COc1ccc2ccc(=O)oc2c1 (configuration not stated),-28.9%,81.7%[57.1 µM],15.7%[57.1 µM],10.3µM*,-1.5%,-3.4%
COc1ccc(CNC(=O)c2cnn(-c3ccc(C)cc3)c2C2CCN(C(=O)OC(C)(C)C)CC2)cc1,-19.3%,-3.4%[57.1 µM],16.5%[57.1 µM],/,/,-1.4%
O=C(OCC1OC(n2cnc3c(N(C(=O)c4ccccc4)C(=O)c4ccccc4)ncnc32)C(O)C1F)c1ccccc1 (configuration not stated),?,0.9%[57.1 µM],17.6%[57.1 µM],16.4µM*,-0.7%,6.6%
COc1ccc(NC(=O)C2CCCN(S(=O)(=O)c3ccc4c(c3)CCCN4C(C)=O)C2)cc1Cl (configuration not stated),-3.7%,2.8%,14.5%,16.4µM*,0.2%,2.1%
CCN(CC)S(=O)(=O)c1cc(NC(=O)CSc2nnc(N)s2)ccc1C,-3.4%,-5.9%,30.3%,3.3%,/,-0.9%
CC(=O)c1ccc(-n2c(CCC(=O)O)ccc2-c2ccc(Cl)cc2)cc1,0.0%,4.4%,0.7%,?,/,-0.8%
Cc1ccc(SC[C@H](C)CN2CC[C@H](O)CCC2=O)cc1,/,0.0%,18.0%,/,/,/
Cc1cccc(CNc2ncnc3ccc(-c4ccc5c(c4)OCCO5)cc23)c1,?,34.8%,15.2%,14.6µM*,/,3.8%
CN(C)S(=O)(=O)c1cccc(NC(=S)Nc2ccc(Cl)cc2Cl)c1,?,-12.2%,?,22.1%,0.3%,0.5%
CC(C)(C)C1CCc2c(sc(NC(=O)CCC(=O)O)c2C(=O)Nc2ccccc2C(F)(F)F)C1 (configuration not stated),?,0.8%,-4.1%,18.4µM*,/,0.9%
CCOC(=O)C(NC(=O)CC(C)C)(Nc1sc(C)c(CC)c1C#N)C(F)(F)F (configuration not stated),2.4%,4.0%,5.4%,-14.2%,1.2%,0.1%
C=CCN1C=C2C(=O)C(C)(OC(=O)c3ccc(OC)cc3)C(=O)C(c3ccco3)=C2C=C1CCCC (configuration not stated),-0.3%,12.3%[57.1 µM],7.08µM*,5.1%,-0.9%,3.4%
O=C(c1ccc2c(c1)OCO2)n1nnc2ccccc21,/,/,/,/,-0.3%,/
Brc1ccc(C2Nc3cccc4cccc(c34)N2)cc1,-0.7%,-9.1%,?,27.2%,/,30.1%
CCOC(=O)c1c(C)[nH]c(C)c1S(=O)(=O)N1CCC(C(=O)Nc2ccc(C)cn2)CC1,20.0%,0.9%[57.1 µM],8.9%[57.1 µM],?,/,-0.5%
O=c1[nH]/c(=C/c2ccc3c(c2)OCO3)c(=O)[nH]/c1=C\c1ccc2c(c1)OCO2,/,-3.7%,21.7%[0.0914 µM],/,/,/
CCOC(=O)c1cccc(NC(=O)c2sc3nc[nH]c(=O)c3c2C)c1,1.5%,3.6%[57.1 µM],27.9%[57.1 µM],/,/,5.4%
CCn1c(C)c(C)c2cc(C(=O)NCCc3cc(OC)c(OC)c(OC)c3)ccc21,-12.2%,0.1%[57.1 µM],11.2%[57.1 µM],?,/,0.7%
CCCCSCCCNC(=O)CN1C(=O)c2cccnc2Oc2ccc(Cl)cc21,14.0%,1.1%,11.8%,16.2%,/,3.0%
NNC(=O)c1oc2nc(-c3cccs3)cc(-c3ccco3)c2c1N,/,/,/,/,9.6%,/
Cc1ccc(-n2nc3c(=O)n(C(C)C(=O)NCc4ccco4)nc(C)c3c2C)cc1 (configuration not stated),8.2%,-0.9%,-1.9%,-1.6%,-5.1%,4.4%
Cc1cccc2sc(N(Cc3cccnc3)C(=O)C3CCCCC3)nc12,0.0%,-4.2%[57.1 µM],8.9%[57.1 µM],/,/,1.2%
Cc1cc(S(=O)(=O)NCC(c2ccco2)S(=O)(=O)c2cccs2)ccc1F (configuration not stated),-0.7%,-1.6%[57.1 µM],0.355µM*,/,/,?
Cc1ccc(C)c(N2CCN(C(=O)CCCN3C(=S)NC(C)(C)CC3C)CC2)c1 (configuration not stated),-4.7%,9.9%[57.1 µM],3.8%[57.1 µM],16.4µM*,0.9%,-0.9%

# Compound activity deposited in PubChem BioAssay by National Center for Advancing Translational Sciences (NCATS).
